Assay results taken from PubChem BioAssay AID1159580 (chemical genetic matrix, 2015).
Among all 5,500 compounds or so, about 2,000 (36%) were called active. Inconclusive results (about 18%) are left out. Rule as the data show it: active = normalized growth mostly below about 0.91 (no sharp cut-off); inconclusive = no clear call, values can overlap the other calls; inactive = mostly above about 0.92. This is one part of the list.

Assay: chemical genetic growth profiling, strain panel (AID 1159580);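 also: tested at 20 µM; growth read once vehicle control cultures reached saturation at 30 °C; 1 = growth at the plate median or of vehicle wells; lower values mean less growth of the strain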
Conditions: S. cerevisiae deletion strains, growth OD

Measured: normalized growth

CCCCCN=C(N)N/N=C\c1c[nH]c2ccc(OC)cc12
inactive: locus YAL013W, strain DEP1, stronger effect = lower value 1.01 | locus YAL021C, strain ccr4, stronger effect = lower value 0.985 | locus YAL026C, strain drs2, stronger effect = lower value 0.928 | locus YAL030W, strain snc1, stronger effect = lower value 1.01 | locus YBL061C, strain skt5, stronger effect = lower value 1.01 | locus YBR009C, strain hhf1, stronger effect = lower value 0.985 | locus YBR021W, strain FUR4, stronger effect = lower value 0.989 | locus YBR023C, strain chs3, stronger effect = lower value 0.988 | locus YBR171W, strain sec66, stronger effect = lower value 1.03 | locus YBR229C, strain ROT2, stronger effect = lower value 1 | locus YBR231C, strain swc5, stronger effect = lower value 1 | locus YBR279W, strain paf1, stronger effect = lower value 1.01 | locus YCL011C, strain gbp2, stronger effect = lower value 1 | locus YCL016C, strain dcc1, stronger effect = lower value 0.985 | locus YCL029C, strain bik1, stronger effect = lower value 1.03 | locus YCL069W, strain vba3, stronger effect = lower value 1.02 | locus YCR088W, strain abp1, stronger effect = lower value 1.02 | locus YDL005C, strain med2, stronger effect = lower value 1.01 | locus YDL035C, strain GPR1, stronger effect = lower value 0.989 | locus YDL040C, strain nat1, stronger effect = lower value 0.998 | locus YDL074C, strain BRE1, stronger effect = lower value 1.01 | locus YDL101C, strain DUN1, stronger effect = lower value 1.01 | locus YDL134C, strain PPH21, stronger effect = lower value 0.997 | locus YDL185W, strain tfp1, stronger effect = lower value 1.06 | locus YDL192W, strain arf1, stronger effect = lower value 1.03 | locus YDR001C, strain nth1, stronger effect = lower value 1.01 | locus YDR069C, strain doa4, stronger effect = lower value 1.02 | locus YDR101C, strain arx1, stronger effect = lower value 1.02 | locus YDR137W, strain rgp1, stronger effect = lower value 1.07 | locus YDR150W, strain NUM1, stronger effect = lower value 1.02 | locus YDR159W, strain sac3, stronger effect = lower value 0.965 | locus YDR162C, strain NBP2, stronger effect = lower value 0.993 | locus YDR195W, strain ref2 1.01 | locus YDR297W, strain sur2, stronger effect = lower value 1 | locus YDR318W, strain mcm21, stronger effect = lower value 1.02 | locus YDR334W, strain swr1, stronger effect = lower value 1.01 | locus YDR335W, strain msn5, stronger effect = lower value 1.01 | locus YDR388W, stronger effect = lower value 1.03 | locus YDR392W, strain spt3, stronger effect = lower value 0.911 | locus YDR502C, strain sam2, stronger effect = lower value 1 | locus YEL003W, strain gim4, stronger effect = lower value 1.01 | locus YEL037C, strain rad23, stronger effect = lower value 1.01 | locus YEL061C, strain CIN8 (second series), stronger effect = lower value 1.01 | locus YEL061C, strain CIN8, stronger effect = lower value 0.994 | locus YER015W, strain faa2, stronger effect = lower value 0.982 | locus YER016W, strain bim1, stronger effect = lower value 1 | locus YER110C, stronger effect = lower value 1.05 | locus YER111C, strain swi4, stronger effect = lower value 1.02 | locus YER155C, strain BEM2 (second series), stronger effect = lower value 0.968 | locus YER155C, strain BEM2, stronger effect = lower value 1.01 | locus YER167W, strain BCK2, stronger effect = lower value 1.01 | locus YFR010W, strain ubp6, stronger effect = lower value 1.03 | locus YGL078C, strain dbp3, stronger effect = lower value 1.02 | locus YGL086W, strain mad1, stronger effect = lower value 1.01 | locus YGL167C, strain pmr1, stronger effect = lower value 1.01 | locus YGL173C, strain kem1, stronger effect = lower value 1.01 | locus YGL227W, strain vid30, stronger effect = lower value 1.02 | locus YGL240W, strain doc1, stronger effect = lower value 1.01 | locus YGL248W, strain PDE1, stronger effect = lower value 1 | locus YGL253W, strain hxk2, stronger effect = lower value 1.03 | locus YGR078C, strain PAC10, stronger effect = lower value 1.02 | locus YGR135W, strain pre9, stronger effect = lower value 1.02 | locus YGR229C, strain SMI1, stronger effect = lower value 0.997 | locus YGR252W, strain gcn5, stronger effect = lower value 1.01 | locus YHR013C, strain ard1, stronger effect = lower value 1.03 | locus YHR027C, strain rpn1, stronger effect = lower value 1 | locus YHR030C, strain SLT2, stronger effect = lower value 1.01 | locus YHR079C, strain IRE1 (second series), stronger effect = lower value 1.01 | locus YHR094C, strain hxt1, stronger effect = lower value 1.02 | locus YHR129C, strain ARP1, stronger effect = lower value 0.999 | locus YHR142W, strain chs7, stronger effect = lower value 0.993 | locus YHR200W, strain rpn10, stronger effect = lower value 1.04 | locus YIL066C, strain RNR3, stronger effect = lower value 0.996 | locus YIL073C, strain SPO22, stronger effect = lower value 1.02 | locus YIL125W, strain kgd1, stronger effect = lower value 1.01 | locus YIR030C, strain dcg1, stronger effect = lower value 1.02 | locus YJL092W, strain hpr5, stronger effect = lower value 1.01 | locus YJL095W, strain BCK1 (second series), stronger effect = lower value 1.01 | locus YJL095W, strain BCK1, stronger effect = lower value 0.987 | locus YJL115W, strain asf1, stronger effect = lower value 1 | locus YJL129C, strain trk1, stronger effect = lower value 1.02 | locus YJL134W, strain LCB3, stronger effect = lower value 1.01 | locus YJL154C, strain vps35, stronger effect = lower value 1.01 | locus YJL164C, strain tpk1, stronger effect = lower value 0.978 | locus YJL166W, strain qcr8, stronger effect = lower value 1.02 | locus YJL168C, strain set2, stronger effect = lower value 1.02 | locus YJL187C, strain SWE1 (second series), stronger effect = lower value 1 | locus YJL187C, strain SWE1, stronger effect = lower value 1
